Results published in PubChem BioAssay (NCI).
This is part of a sample that, as a whole, favours compounds with a hit. Of some 83,000 tested, about 20% had one in any assay.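 Percent growth is the endpoint: 0 to 100 indicates growth inhibition (40 means 60% inhibition), 0 means no net growth, and negative values indicate cell death.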 Unmarked numbers belong to inactive results. The source made the active and inactive calls. The calls were made as follows: active = growth percent below 10; inactive = the rest.

Assays:
Experiment in all cases: NCI-60 one-dose screen, 48 h (100 = growth as untreated, 0 = no growth, -100 = all killed)
Settings in all cases: 10 µM unless noted
NCI-H23 lung = test system: NCI-H23 lung
NCI-H226 lung = test system: NCI-H226 lung
NCI-H322M lung = test system: NCI-H322M lung
HOP-62 NSCLC = test system: HOP-62 NSCLC
NCI-H460 lung = test system: NCI-H460 lung
HOP-92 NSCLC = test system: HOP-92 NSCLC
NCI-H522 lung = test system: NCI-H522 lung
A549/ATCC NSCLC = test system: A549/ATCC NSCLC
786-0 renal = test system: 786-0 renal
COLO 205 colon = test system: COLO 205 colon
DU-145 prostate = test system: DU-145 prostate
K-562 leukemia = test system: K-562 leukemia
MALME-3M melanoma = test system: MALME-3M melanoma
RXF 393 renal = test system: RXF 393 renal
SF-268 CNS = test system: SF-268 CNS
SF-295 CNS = test system: SF-295 CNS
SF-539 CNS = test system: SF-539 CNS
UACC-257 melanoma = test system: UACC-257 melanoma
M14 melanoma = test system: M14 melanoma
MDA-MB-231 breast = test system: MDA-MB-231 breast

Row | SMILES | growth (NCI-H23 lung) | growth (NCI-H226 lung) | growth (NCI-H322M lung) | growth (HOP-62 NSCLC) | growth (NCI-H460 lung) | growth (HOP-92 NSCLC) | growth (NCI-H522 lung) | growth (A549/ATCC NSCLC) | growth (786-0 renal) | growth (COLO 205 colon) | growth (DU-145 prostate) | growth (K-562 leukemia) | growth (MALME-3M melanoma) | growth (RXF 393 renal) | growth (SF-268 CNS) | growth (SF-295 CNS) | growth (SF-539 CNS) | growth (UACC-257 melanoma) | growth (M14 melanoma) | growth (MDA-MB-231 breast)
1 | CC(=O)Nc1ccc(-c2cn(-c3cccc(C(=O)Nc4ccc(N5CCN(C)CC5)cc4)c3)nn2)cn1 | 67.4% | 69.1% | 96.2% | 60% | 90.4% | 44.8% | 91.8% | 76.1% | 12.5% | 72% | 83.4% | 31.5% | 72% | 97% | 88.7% | 58.6% | 68.6% | 100% | 87% | –
2 | COc1ccc(C2=NN(c3ccccc3)C(c3ccc(OCc4ccccc4)c(OC)c3)C2)cc1OC (stereo unspecified) | 107% | 124% | 103% | 109% | 104% | 105% | 85.4% | 101% | 97.1% | 94.1% | 113% | – | 99.1% | 86.2% | 90% | 91.3% | 98.7% | 90.9% | 91.2% | 101%
3 | CCOC(=O)C1=C(N)N(c2ccccc2)C2=C(C(=O)CC(C)(C)C2)C1c1ccc(Cl)cc1Cl (stereo unspecified) | 34.5% | 24.4% | 56.8% | 50.5% | 18.3% | -0.322% (active) | 35.3% | 26.9% | 34.3% | 9.03% (active) | 46% | 13% | 27.9% | 21.2% | 52.1% | 23.6% | 33.3% | 35% | 41.3% | –
4 | COc1ccc(NC(=O)Cn2c(/C=C/c3cccc([N+](=O)[O-])c3)nc3ccccc3c2=O)cc1 | 81.7% | 12.8% | 90.7% | 40.9% | 63% | -0.339% (active) | 94.4% | 84.7% | -15.8% (active) | 98.8% | 93.9% | – | 77% | -6.3% (active) | 71.6% | 79.2% | 7.2% (active) | 98.8% | 76.7% | 15.8%
5 | CSc1ccc(NC(=O)c2ccc3nnn(/C(C#N)=C/c4ccccn4)c3c2)cc1 | -95.9% (active) | -94.9% (active) | 3.57% (active) | -58.1% (active) | -47.2% (active) | -77.6% (active) | -95.4% (active) | -52.5% (active) | -98.1% (active) | -88.4% (active) | -97.9% (active) | -5.65% (active) | -94.6% (active) | -98.6% (active) | -3.01% (active) | -73.3% (active) | -99.3% (active) | -76.9% (active) | -89.7% (active) | –
6 | Cc1ccc2c(N)c(C(=O)Nc3ccc(-c4ccccc4)cc3)sc2n1 | 42.2% | 45.1% | 73.8% | 63.5% | 73% | 27.1% | 53.9% | 81.5% | 69.3% | 90.9% | 88.4% | 36.9% | 65.5% | 30.5% | 101% | 45.6% | 67.7% | 61% | 73.2% | –
7 | Nc1n[nH]c2cccc(C#Cc3cccc(NC(=O)c4cccc(Cl)c4)c3)c12 | 38.2% | 45.8% | 49.1% | 33.6% | 24.7% | 9.55% (active) | 11.4% | 24.7% | 11.2% | 19.2% | 55.8% | – | 46.4% | -14.7% (active) | 41.1% | 15.3% | 8.74% (active) | 48.5% | 15.9% | 9.79% (active)
8 | CC(=O)Nc1cccc(Nc2nccc(N[C@@H](C)c3ccccc3)n2)c1 | 18.2% | 34.7% | 40.6% | 8.72% (active) | 5.42% (active) | 45% | -43.4% (active) | 16.4% | 26.6% | -3.46% (active) | 24.8% | 7.64% (active) | 28.7% | 21.2% | 27.6% | -8.12% (active) | 9.09% (active) | 40.5% | 22.6% | –
9 | NS(=O)(=O)c1ccc(-n2cc(-c3cccc(NC(=O)c4cc(C(F)(F)F)cc(C(F)(F)F)c4)c3)nn2)cc1 | 41.1% | 27.5% | 65.8% | 15% | 71.4% | -16.9% (active) | 75.4% | 56.7% | 44.2% | 91.7% | 69.7% | 52.7% | 63.7% | – | 45.3% | 31.4% | 35.1% | 91.1% | 65% | –
10 | CN1CCN(Cc2ccc(C(=O)Nc3cccc(C#Cc4cccc5[nH]nc(N)c45)c3)cc2C(F)(F)F)CC1 | -87.3% (active) | -84% (active) | -98.3% (active) | -90.1% (active) | -25.3% (active) | -87.7% (active) | -64.3% (active) | -88.8% (active) | -99.4% (active) | -87% (active) | -68% (active) | – | -82.6% (active) | -93.6% (active) | -59% (active) | -93.4% (active) | -97.5% (active) | -94.7% (active) | -95.6% (active) | -90.8% (active)
11 | COc1ccc(C(=O)/C=C/c2ccc3ccccc3c2)cc1S(N)(=O)=O | -23.7% (active) | 20.1% | 11.3% | -30.1% (active) | 2.36% (active) | 24.9% | -62.9% (active) | -78.4% (active) | -89.2% (active) | -76.3% (active) | -9.03% (active) | – | 18.1% | -60.2% (active) | 12.8% | -80.5% (active) | -87.9% (active) | -48.4% (active) | -78.5% (active) | 6.01% (active)
12 | N#Cc1c(-c2cccc(O)c2O)cc(-c2ccc3ccccc3c2)[nH]c1=O | 52.1% | 68.3% | 72.7% | 49.2% | 41.7% | 28% | 51.3% | 84.9% | 64.1% | 84% | 57% | 67.1% | 59.1% | 39.3% | 58.6% | 83.6% | 28.8% | 99.9% | 65.1% | –
13 | O=C(NNc1ccccc1)n1c(=O)c2ccccc2c(=O)n1-c1ccccc1 | 100% | 95.7% | 98.8% | 90.7% | 105% | 93.9% | 86.4% | 83.1% | 92.5% | 109% | 104% | 45.8% | 96.5% | 109% | 92.8% | 87.2% | 97.5% | 77.6% | 100% | –
14 | COc1ccc(C(=O)/C=C/c2ccc(Cl)c(Cl)c2)cc1S(N)(=O)=O | -23.6% (active) | 25.5% | 21.3% | -47.1% (active) | 7.22% (active) | 31.2% | -47.2% (active) | 11.2% | -94.4% (active) | -75.9% (active) | 25.2% | – | 28% | -69.2% (active) | 24.6% | 7.4% (active) | -86.5% (active) | 1.95% (active) | -70.9% (active) | 20.7%
15 | C=C1CC[C@@H]2[C@]3(C)COC(c4cn(-c5ccccc5)nc4-c4cccc([N+](=O)[O-])c4)O[C@@H]3CC[C@@]2(C)[C@@H]1C/C=C1/C(=O)OC[C@H]1O (stereo partly specified) | -62.1% (active) | -48.6% (active) | 90% | 10.8% | 2.24% (active) | -84.3% (active) | -79.3% (active) | 30.7% | -35.8% (active) | -64.2% (active) | 44.3% | -12.7% (active) | -67.6% (active) | -84.2% (active) | 46% | -46.5% (active) | -96.4% (active) | -68% (active) | -51.2% (active) | –
16 | N#Cc1c(NCc2ccccc2)n[nH]c1Nc1ccccc1 | 58.4% | 50.2% | 65.1% | 88.9% | 44.2% | 62.3% | 82.3% | 31.6% | 63.3% | -8.53% (active) | 92.7% | – | 21.9% | 60.7% | 54.8% | 49.5% | 75.9% | 50.9% | 41.1% | 66.3%
17 | Cc1ccc(-n2c(-c3cc4ccccc4nc3Cl)noc2=O)cc1 | 87.7% | 77.7% | 92.5% | 65.1% | 90.6% | 70.6% | – | 85.7% | 91.3% | 103% | 105% | 30.6% | 93.3% | 92.4% | 86.7% | 76.1% | 84% | 95% | – | 63.6%
